The panel holds about 83,000 compounds, 20% with a hit somewhere; the sample as a whole holds those more often.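 Note: values are percent growth. 100 is the growth of untreated cells, values between 100 and 0 indicate rising inhibition; between -100 and 0 indicates cell death.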 Calls of active or inactive are those of the source. How the source made its calls: active means growth percent below 10; inactive means the rest.
What was measured:
Test in all cases: NCI-60 one-dose screen, 48 h (100 = growth as untreated, 0 = no growth, -100 = all killed)
Settings in all cases: 10 µM unless noted
NCI-H23 lung = system: NCI-H23 lung
NCI-H226 lung = system: NCI-H226 lung
NCI-H322M lung = system: NCI-H322M lung
HOP-62 NSCLC = system: HOP-62 NSCLC
NCI-H460 lung = system: NCI-H460 lung
HOP-92 NSCLC = system: HOP-92 NSCLC
NCI-H522 lung = system: NCI-H522 lung
A549/ATCC NSCLC = system: A549/ATCC NSCLC
786-0 renal = system: 786-0 renal
COLO 205 colon = system: COLO 205 colon

Measured: growth

COc1ccc(C2CC(c3ccc(Nc4nc(Nc5ccccc5)nc(Nc5ccccc5)n4)cc3)=NN2C(C)=O)cc1 (stereo not given)
inactive: NCI-H23 lung 97.4% | NCI-H226 lung 98.1% | NCI-H322M lung 107% | HOP-62 NSCLC 95.2% | NCI-H460 lung 116% | HOP-92 NSCLC 78% | NCI-H522 lung 88.7% | A549/ATCC NSCLC 88.1% | 786-0 renal 88.5% | COLO 205 colon 111%

COc1cc(OC)c(NC(=O)c2cc3ccccc3cc2O)cc1Cl
active: HOP-92 NSCLC -31.2% | NCI-H522 lung -19.9%
inactive: NCI-H23 lung 10.7% | NCI-H226 lung 77% | NCI-H322M lung 40.2% | HOP-62 NSCLC 68.2% | NCI-H460 lung 11.2% | A549/ATCC NSCLC 32.1% | 786-0 renal 27.4% | COLO 205 colon 66.6%

COc1ccc(\C=N/N=C(N)/C(N)=N\N=C/c2ccc(OC)cc2)cc1
inactive: NCI-H23 lung 95.6% | NCI-H226 lung 96.1% | NCI-H322M lung 123% | HOP-62 NSCLC 97.8% | NCI-H460 lung 108% | HOP-92 NSCLC 92.5% | NCI-H522 lung 87.5% | A549/ATCC NSCLC 113% | 786-0 renal 123% | COLO 205 colon 107%

Cn1cc(-c2nonc2-c2cn(C)c3ccccc23)c2ccccc21
inactive: NCI-H23 lung 43.1% | NCI-H226 lung 81% | NCI-H322M lung 47% | HOP-62 NSCLC 21.2% | HOP-92 NSCLC 48.8% | A549/ATCC NSCLC 21.8% | 786-0 renal 28.1%
active: NCI-H460 lung 8.94% | NCI-H522 lung -20.5% | COLO 205 colon -34%

Nc1nc2ccccc2c2c(=O)c3cccc(Cl)c3sc12
inactive: NCI-H23 lung 80.3% | NCI-H226 lung 94.4% | NCI-H322M lung 89.1% | HOP-62 NSCLC 81.8% | NCI-H460 lung 61.5% | HOP-92 NSCLC 101% | NCI-H522 lung 93.3% | A549/ATCC NSCLC 76.8% | 786-0 renal 96.2% | COLO 205 colon 57.2%

CC(=O)Oc1ccc(C)cc1C
inactive: NCI-H23 lung 103% | NCI-H226 lung 107% | NCI-H322M lung 108% | HOP-62 NSCLC 105% | NCI-H460 lung 115% | HOP-92 NSCLC 105% | NCI-H522 lung 101% | A549/ATCC NSCLC 100% | 786-0 renal 100% | COLO 205 colon 125%

CCC(C)(C)C(=O)O[C@H]1C[C@@H](C)C=C2C=C[C@H](C)[C@H](CC[C@@H]3CC(SCCN)CC(=O)O3)[C@H]21 (stereo not given in full)
inactive: NCI-H23 lung 98.2% | NCI-H226 lung 98.3% | NCI-H322M lung 97.4% | HOP-62 NSCLC 98.9% | NCI-H460 lung 107% | HOP-92 NSCLC 34.6% | NCI-H522 lung 65.4% | A549/ATCC NSCLC 75.7% | 786-0 renal 102% | COLO 205 colon 82.8%

OCCn1cc(-c2nc(-c3c[nH]c4ncccc34)cs2)c2ccccc21
inactive: NCI-H23 lung 71.9% | NCI-H226 lung 58% | NCI-H322M lung 74.8% | HOP-62 NSCLC 74.7% | NCI-H460 lung 78.6% | HOP-92 NSCLC 58% | NCI-H522 lung 58.6% | A549/ATCC NSCLC 77.5% | 786-0 renal 95.1% | COLO 205 colon 85.9%

COC(=O)[C@]12CCC(C)(C)C[C@H]1[C@H]1/C(=N/OCCc3nn[nH]n3)C[C@@H]3[C@@]4(C)CC[C@H](OC(C)=O)C(C)(C)[C@@H]4CC[C@@]3(C)[C@]1(C)CC2
active: NCI-H460 lung 9.64%
inactive: NCI-H23 lung 28.4% | NCI-H226 lung 33.3% | NCI-H322M lung 64.6% | HOP-62 NSCLC 34% | HOP-92 NSCLC 49.9% | NCI-H522 lung 38.3% | A549/ATCC NSCLC 36.8% | 786-0 renal 51.9% | COLO 205 colon 41.4%

CC(C)c1ccc(C(=O)Nc2sc3c(c2C(N)=O)CCC(=O)C3)cc1
inactive: NCI-H226 lung 50.9% | NCI-H322M lung 69.4% | HOP-62 NSCLC 26.2% | A549/ATCC NSCLC 16.8% | 786-0 renal 19.7%
active: NCI-H23 lung -7.38% | NCI-H460 lung 1.37% | HOP-92 NSCLC -32% | NCI-H522 lung -55.8% | COLO 205 colon -43.6%

[O-]/[N+](=C\c1ccc(-n2cc(Cc3ccccc3Cc3cn(-c4ccc(/C=[N+](/[O-])c5ccccc5)cc4)nn3)nn2)cc1)c1ccccc1
inactive: NCI-H23 lung 94.7% | NCI-H226 lung 101% | NCI-H322M lung 93.3% | HOP-62 NSCLC 100% | NCI-H460 lung 108% | HOP-92 NSCLC 112% | NCI-H522 lung 97% | A549/ATCC NSCLC 105% | 786-0 renal 97.5% | COLO 205 colon 107%

COc1ccc(-c2cc(-c3cccnc3)nc3sc4c(=O)[nH]c(-c5ccc(Cl)cc5)nc4c23)cc1OC
inactive: NCI-H23 lung 98.8% | NCI-H226 lung 79.1% | NCI-H322M lung 104% | HOP-62 NSCLC 88.3% | NCI-H460 lung 90.9% | HOP-92 NSCLC 75.1% | NCI-H522 lung 78.6% | A549/ATCC NSCLC 82.8% | 786-0 renal 89.2% | COLO 205 colon 91.2%

CCO/C=N/C1=C(C#N)C(c2ccc(Cl)cc2)c2sc3c(F)cccc3c2O1 (stereo not given)
active: NCI-H522 lung -6.96%
inactive: NCI-H23 lung 76.2% | NCI-H226 lung 88.6% | NCI-H322M lung 92.3% | HOP-62 NSCLC 58.4% | NCI-H460 lung 25.6% | HOP-92 NSCLC 77.1% | A549/ATCC NSCLC 53.4% | 786-0 renal 71.5% | COLO 205 colon 95.7%

N#CC1=C(c2ccccc2)Nc2c(c(-c3ccc(Cl)cc3)nn2-c2ccccc2)C12C(=O)Nc1ccc(Cl)cc12 (stereo not given)
inactive: NCI-H23 lung 92.1% | NCI-H226 lung 80.7% | NCI-H322M lung 91.3% | HOP-62 NSCLC 77.3% | NCI-H460 lung 71.2% | HOP-92 NSCLC 61.8% | NCI-H522 lung 72.2% | A549/ATCC NSCLC 54.7% | 786-0 renal 79.2% | COLO 205 colon 73%

NC(=O)c1cc(I)ccc1NC(=O)/C=C/c1ccccc1
inactive: NCI-H226 lung 56.8% | NCI-H322M lung 33.8% | A549/ATCC NSCLC 33.7% | 786-0 renal 26% | COLO 205 colon 15.3%
active: NCI-H23 lung 9.27% | HOP-62 NSCLC -35.5% | NCI-H460 lung 1.75% | HOP-92 NSCLC 0.535% | NCI-H522 lung -18.7%

Nc1ncnc2c1N=C(c1ccc(Br)cc1)CC(c1cccc(Nc3ccnc4cc(C(F)(F)F)ccc34)c1)N2 (stereo not given)
inactive: NCI-H23 lung 62.7% | NCI-H226 lung 67.3% | NCI-H322M lung 95.6% | HOP-62 NSCLC 60.1% | NCI-H460 lung 59.1% | HOP-92 NSCLC 41.4% | NCI-H522 lung 74% | A549/ATCC NSCLC 55.2% | 786-0 renal 53.7% | COLO 205 colon 54.6%

CC(C)(C)[Si](C)(C)OC1[C@@H](CNC(=O)NC(=O)NC(N)=O)O[C@@H](n2cnc3c(NC(=O)Nc4ccccc4)ncnc32)[C@H]1O[Si](C)(C)C(C)(C)C (stereo not given in full)
inactive: NCI-H23 lung 75.4% | NCI-H226 lung 69.4% | NCI-H322M lung 87.1% | HOP-62 NSCLC 71% | NCI-H460 lung 27.4% | HOP-92 NSCLC 92% | NCI-H522 lung 43.3% | A549/ATCC NSCLC 44.1% | 786-0 renal 90.9% | COLO 205 colon 54.3%

O=C(Nc1cccc(-c2ccc(N3CCOCC3)nn2)c1)Nc1cccc(C(F)(F)F)c1
inactive: NCI-H23 lung 70.4% | NCI-H226 lung 61.8% | NCI-H322M lung 89.6% | HOP-62 NSCLC 76.8% | NCI-H460 lung 79.1% | HOP-92 NSCLC 58.6% | NCI-H522 lung 46.4% | A549/ATCC NSCLC 56.4% | 786-0 renal 92.1% | COLO 205 colon 81%

COc1cc(/C=C2/C=C(c3ccccc3)N(CCc3ccc(S(N)(=O)=O)cc3)C2=O)cc(OC)c1OC
inactive: NCI-H23 lung 103% | NCI-H226 lung 94.6% | NCI-H322M lung 100% | HOP-62 NSCLC 94% | NCI-H460 lung 105% | HOP-92 NSCLC 41.9% | NCI-H522 lung 81.3% | A549/ATCC NSCLC 86.4% | 786-0 renal 85.5% | COLO 205 colon 108%

C1CCC([PH+](C2CCCCC2)C2CCCCC2[PH+](C2CCCCC2)C2CCCCC2)CC1.[Au].[CH-]1CCCCC1C1CCCC[N-]1 (stereo not given)
active: NCI-H23 lung -31% | NCI-H226 lung -35.1% | NCI-H322M lung -52% | HOP-62 NSCLC -39.9% | NCI-H460 lung -69.8% | HOP-92 NSCLC -38.5% | NCI-H522 lung -51% | A549/ATCC NSCLC -56.8% | 786-0 renal -64.6% | COLO 205 colon -62%

COc1cc(C2CC(c3ccc(Nc4nc(Nc5ccc(Cl)cc5)nc(Nc5ccc(Cl)cc5)n4)cc3)=NN2C(C)=O)cc(OC)c1OC (stereo not given)
inactive: NCI-H23 lung 83.3% | NCI-H226 lung 104% | NCI-H322M lung 106% | HOP-62 NSCLC 105% | NCI-H460 lung 106% | NCI-H522 lung 86.8% | A549/ATCC NSCLC 91.1% | 786-0 renal 90.6% | COLO 205 colon 97.9%
active: HOP-92 NSCLC -3.51%

From PubChem BioAssay (NCI)
